# Results as given in PubChem BioAssay AID1918969 (ICCB-Longwood Screening Facility, Harvard Medical School, 2023).
# Out of some 190,000 compounds screened, about 280 (0.15%) were called active. The full list was thinned out, with actives kept by preference. A number with no mark means an inactive call. No stated cut-off is given here; in the data, active means inhibition above about 27% (passing the limit was not always enough); inactive means the rest.
# System: HCMV UL50-UL53 nuclear egress complex (human cytomegalovirus)
# Experiment: inhibitors of HCMV UL50-UL53 interaction, biochemical, HTRF (AID 1918969)
# Settings: normalized percent inhibition, hits give high values, concentration not given here
row,SMILES,inhibition
1,Cc1cc(=O)n2[nH]c(CN(C(=O)CC(C)C)c3ccc(Cl)cc3)nc2n1,-9.7%
2,C#CCN1C(=O)C(c2c(-c3ccc(Cl)cc3)[nH]c3c2c(=O)n(C)c(=O)n3C)c2ccccc21 (configuration not stated),-14.2%
3,NS(=O)(=O)c1ccc(NC(=O)c2cc(-c3ccc4c(c3)OCO4)nc3ccccc23)cc1,-4.6%
4,Nc1nnc2c([nH]c3ccccc32)c1-c1ccccc1,-61.1%
5,CC1(C)CC(=O)C2=C(C1)N(Cc1ccco1)C(=O)C2(NC(=O)c1cccs1)C(F)(F)F (configuration not stated),-5.4%
6,Cn1c(CNC(=O)OC(C)(C)C)nnc1SCc1c(F)cccc1Cl,-17%
7,Cc1ccc(CNC(=O)c2ccc(-n3nnc4cccnc43)cc2)cc1,-21.8%
8,O=C(O)CCCOc1ccc(Cl)cc1,-22.4%
9,CCCc1oc2cc(O)ccc2c(=O)c1Oc1ccc(F)cc1,3.5%
10,O=C(c1c(F)c(F)c(F)c(F)c1F)N(CCO)Cc1ccccc1,-6.4%
11,Cc1ccc(C2/C(=C(\O)c3ccccc3)C(=O)C(=O)N2CCN2CCOCC2)cc1 (configuration not stated),0.4%
12,CCc1nc2cccnc2n1-c1ccc(CC(=O)N2CCOCC2)cc1,-27.2%
13,CC1=Nc2c(ccc3cccnc23)C1(C)C,-24.6%
14,O=C(CCc1nc2ccccc2s1)OCC(=O)c1ccco1,-34.2%
15,COc1ccc(N(Cc2nc3ccccc3s2)S(=O)(=O)c2cccs2)cc1,-24.9%
16,CC1CCN(C(=O)c2cn(C)cc3c(=O)n(-c4ccccc4)nc2-3)CC1,-66.2%
17,Cc1ccc(S(=O)(=O)C2(C(=O)N3CCc4ccccc43)CC2)cc1,1%
18,Cc1ccc(NC(=O)c2sc3ncnc(N4CCN(C)CC4)c3c2C)cc1F,-16.4%
19,C=C(C)C1Cc2c(C)nn(S(=O)(=O)c3ccc(C)cc3)c2C1 (configuration not stated),-7.3%

row,SMILES,inhibition
1,CCCn1c2ccccc2n2cc(-c3ccc(F)cc3)nc12,-23.6%
2,NCC(c1ccccc1)N1CCCC1 (configuration not stated),-3.2%
3,Nc1nc(N)nc(SCC(=O)N2CCCC2)n1,-9.6%
4,C/C(=N\O)C(C)(C)Nc1ccccc1,24.2%
5,O=C(CCS(=O)(=O)c1ccc2c(c1)NC(=O)CS2)NCc1ccccc1Cl,-15.7%
6,Cc1cc(C)cc(NC2=NS(=O)(=O)c3ccccc32)c1,7.9%
7,Cn1cc(CCC(=O)NC2CC2)c2ccccc21,0.4%
8,Cc1ccc(S(=O)(=O)N(C)CC(=O)OCc2nc3ccccc3s2)cc1,-25.9%
9,COc1ccc(C2CC2/C(C)=N/O)cc1 (configuration not stated),-8.3%
10,CCN(C(=O)CSc1nnc(CN(c2ccc(F)cc2)S(C)(=O)=O)n1C)c1ccccc1,-23.6%
11,Cc1ccc(C(=O)NCC(=O)NC2CC2)cc1,-17.5%
12,CC(C)(C)c1ccc(CN2C(=O)N(Cc3ccccc3)S(=O)(=O)c3ccccc32)cc1,-19.5%
13,Cc1c(OCC(N)=O)ccc2c3c(c(=O)oc12)CCCC3,7.5%
14,COc1cc(-c2noc(-c3ccccc3)n2)ccc1OCC(=O)Nc1ccc(F)cc1,-31.7%
15,CCCCCC#CCC#CCCCCCCCC(=O)O,-8.8%
16,CC1CCN(S(=O)(=O)c2ccc3ncn(CC(=O)N4CCCCC4C)c(=O)c3c2)CC1 (configuration not stated),3.7%
17,COc1ccc(OCC(=O)N2N=C(c3ccc(Cl)cc3)CC2c2ccco2)cc1 (configuration not stated),-31.7%
18,N#CCCn1cc(C=NCc2ccccc2)c(-c2cc3ccccc3o2)n1,-30.5%
19,CCOc1ccc(N2C(=O)N(CC(=O)N3CCCCC3C)c3ccccc3S2(=O)=O)cc1 (configuration not stated),-6.7%

row,SMILES,inhibition
1,Cc1cccc(NC(c2ccccn2)c2ccc3cccnc3c2O)n1 (configuration not stated),-53.1%
2,O=S(=O)(Nc1ccc(-c2ccc(N3CCCCC3)nn2)cc1)c1ccc(F)cc1F,-38.3%
3,O=C(CN1CCN(S(=O)(=O)c2ccc3[nH]c(=O)[nH]c3c2)CC1)N1CCCCCC1,-26.1%
4,Cc1cc(C(=O)CSc2ccc(S(=O)(=O)N(C)C)cn2)c(C)n1-c1ncn[nH]1,-15%
5,CCOC(=O)C1(C2(O)C(=O)c3ccccc3C2=O)CCCC1=O (configuration not stated),7.6%
6,CCOC(C(=O)c1ccccc1)c1ccccc1 (configuration not stated),1.5%
7,Cc1c(C(F)(F)F)nc(-c2ccc(CN(C)C)cc2)[nH]c1=O,-18.3%
8,COc1ccc(C2CC(=O)C3=C(C2)NC(C)=C(C(=O)Nc2ccc(C)cc2)C3c2ccccc2)cc1OC (configuration not stated),-11.7%
9,Cc1c(C(=O)O)sc2ncnc(N3CCN(c4ccccn4)CC3)c12,-8.6%
10,CC1CCN(C(=O)Cn2ncc3c4ccccc4n(Cc4ccccc4)c3c2=O)CC1,-7.3%
11,O=C(NC1CCCC1)c1cc(-c2ccccc2)on1,-1.9%
12,CCC(C)NS(=O)(=O)c1cc(C(=O)OC)n(C)c1C (configuration not stated),-32.5%
13,CCOc1ccc(/C=C2\SC(=O)N(CCNC(=O)c3c(CC)noc3C)C2=O)cc1OC,-3.2%
14,O=C(NC1CCCCC1)c1ccc(-n2ccc3ccccc32)s1,37.9% (active)
15,O=C(Nc1ccc2sccc2c1)C1CC1,-0.1%
16,O=C(Nc1ccc2oc(-c3ccccc3Br)nc2c1)c1cccc([N+](=O)[O-])c1,7%
17,O=C1CC(c2ccc(S(=O)(=O)N3CCCc4ccccc43)cc2)CN1 (configuration not stated),-28.3%
18,O=C(OCc1nc2ccccc2s1)c1coc2ccccc2c1=O,54.6% (active)
19,CC(C)N(C(=O)CNc1cc(Cl)ccc1Cl)c1ccccc1,-6.5%
